# Results published in PubChem BioAssay (NCI).
# Compounds without any hit were thinned out: in the full panel of roughly 83,000, 20% have a hit.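 How to read the values: 0–100, growth inhibition (40 = 60% inhibited); 0, no net growth; -100 to 0, cell death (-40 = 40% of starting cells died; -100 = all dead).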 Active and inactive are the calls of the source. Rule for the calls: active = growth percent below 10; inactive = the rest.
# Tested on: MDA-MB-468 breast
# Experiment: NCI-60 one-dose screen, 48 h (100 = growth as untreated, 0 = no growth, -100 = all killed)
# Settings: 10 µM unless noted
row,Structure (SMILES),growth
1,CN[C@@]12CC3(C=CC(=O)C=C3)O[C@]1(Cc1ccc(OC)cc1)N(C)C(=O)N2,23.7% (inactive)
2,CC1(C)C(=NO)C(C)(C)C1=NO,103% (inactive)
3,COc1ccc(/C=C2\C(=O)N(C(=O)c3csc(NC(C)=O)n3)N=C2C)cc1,112% (inactive)
4,O=C1N[C@@H]2[C@@H](O)[C@@H](O)[C@H](O)C[C@H]2c2cc3c(c(O)c21)OCCO3,-27.2% (active)
5,CN1CCN(CC(=O)N(C)c2ccc(N=C(c3ccccc3)c3c(O)[nH]c4ccc(C#N)cc34)cc2)CC1,93.8% (inactive)
6,NC(CO)(CO)c1ccccc1,79.9% (inactive)
7,CCOc1c(C#N)nnc2c(C#N)c(NC(=O)c3ccccc3)nn12,103% (inactive)
8,Oc1c(Cl)cc(Cl)c2ccc(Cn3cc(-c4cc(C(F)(F)F)cc(C(F)(F)F)c4)nn3)nc12,18.6% (inactive)
9,Cc1cc(O)c(C2=NN(c3ccc(S(N)(=O)=O)cc3)C(/C=C/c3ccccc3)C2)cc1Cl (stereo not given),43.3% (inactive)
10,CCN(CC)CCOc1ccc(/C(=C(\C)c2ccc(OC)c(F)c2)c2ccc(Cl)cc2)cc1,81.6% (inactive)
11,O=S(=O)(NCCCNc1nccc(-c2[nH]c(-c3ccccc3)nc2-c2ccc(Cl)c(O)c2)n1)c1ccc(Br)cc1,25.9% (inactive)
12,CC[C@@H](C(=O)[C@H](C)[C@H](O)[C@@H](C)[C@H]1O[C@H]([C@@H](CC)C(=O)O)CC[C@H]1C)C1O[C@]2(C=C[C@@H](O)[C@]3(CC[C@@](C)([C@H]4CC[C@](O)(CC)[C@H](C)O4)O3)O2)[C@H](C)C[C@@H]1C (stereo not given in full),0.843% (active)
13,C#CCOc1ccc2ncnc(Nc3cccc(NC(=O)CCl)c3)c2c1,68.5% (inactive)
14,COc1ccc2nc3ccccc3c(NCc3ccc(C)cc3)c2c1,-18.6% (active)
15,O=C1CCC(NC(=S)Nc2ccccc2)N1 (stereo not given),112% (inactive)
16,COc1ccc(/C=C2\CCc3ccccc3C2=O)cc1,76.7% (inactive)
17,CCn1c2ccc(O)cc2c2c(C)c3c[n+](C(C)C)ccc3c(C)c21,-19.7% (active)
18,COc1cc(CNc2oc(-c3ccccc3)c(-c3ccccc3)c2C#N)cc(CN2CCN(C)CC2)c1O,57.4% (inactive)
19,O=c1cc(CSc2nnc(-c3ccc(F)cc3)o2)c2ccc3ccccc3c2o1,101% (inactive)
20,CC(=O)C1N=NCC1c1ccccc1 (stereo not given),102% (inactive)

row,Structure (SMILES),growth
1,O=C(Nc1ccc(-c2nc(N3CCOCC3)c3cccn3n2)cc1)Nc1cccnc1,-37.9% (active)
2,O=C(Nc1ccc(-c2nc3ccc(NC(=O)c4ccc(Cl)cc4)cc3[nH]2)cc1)c1ccc(Cl)cc1,-10.8% (active)
3,Cc1ccc2cc3c(NC(=O)c4cccnc4)nn(C)c3nc2c1,80.3% (inactive)
4,CCOC(=O)c1cc(C(=O)c2cc(OC)c(OC)c(OC)c2)n2ccc(-c3ccncc3)cc12,99.1% (inactive)
5,Nc1nc2c(c3cnccc13)C(c1cccc(Br)c1)Cc1cnccc1-2 (stereo not given),-16.1% (active)
6,CC(=O)N(C(C)=O)c1ccc(C)cc1,98.9% (inactive)
7,O=C(CNc1cccnc1)Nc1ccc(C(=O)/C=C/c2ccc(Cl)cc2)cc1,91.9% (inactive)
8,O=C(CSc1cc[n+](CCCCO)c2ccccc12)n1ccc2ccccc21,108% (inactive)
9,Cc1c(C(=O)NCCCc2ccccc2)sc2ncc(-c3ccc(Br)cc3)n12,108% (inactive)
10,COc1ncnc2c1cnn2C,106% (inactive)
11,Cc1cc(C(N)=O)cc(C)c1C(=O)OCCCl,115% (inactive)
12,COc1ccc(C(c2cc(OC)c(OC)c(OC)c2)N2CCN(c3ccccc3)CC2)cc1 (stereo not given),77.2% (inactive)
13,Cc1ccc(/C=C/C(=O)c2ccc(F)cc2)s1,42.2% (inactive)
14,CC(=O)Nc1ccc(S(=O)(=O)Nc2cccc(-c3nc(-c4ccc(NC(=O)c5cccnc5)cc4Cl)no3)c2)cc1,18.4% (inactive)
15,CCCCCc1c(C)[nH]c(/C=C2\N=C(c3ccc[nH]3)C=C2OCc2ccccc2)c1C,-51.6% [100 µM] (active)
16,O=C(/C=C/C(=O)c1ccccc1)c1ccccc1,107% (inactive)
17,COC(=O)[C@]1(C)CCC[C@]2(C)[C@H]3C[C@H]4C(C(C)C)=C[C@]3(CC[C@H]21)[C@@H]1C(=O)N(CCC#N)C(=O)[C@@H]14,86.9% (inactive)
18,COc1cc2cc(Oc3ccc(NC(=O)Nc4cccc(C(F)(F)F)c4)cc3)c(C)nc2cc1OCCN(C)C,79.6% (inactive)
19,O=C1/C(=C\c2ccccc2)CN(C(=O)c2ccccc2F)C/C1=C\c1ccccc1,-72.4% (active)
20,CCCCCCNC(=O)Oc1ccc(/C(=C(/CC)Cc2ccccc2)c2ccc(OCCCN(C)C)cc2)cc1,89.5% (inactive)
